# IDE inh: cellular human IDE inhibition. 320,000 tested, 0.41% active. inhibition, % at 5.59 µM. HEK cells, FAbetaB cleavage, fluorescence polarization. P14735;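 active = percent inhibition above the average of all tested compounds plus 3 SD, set per screening campaign, cut at about 16% in these data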;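 note: IDE supplied by intact live HEK cells; FP after avidin binding of uncleaved biotin substrate so inhibition keeps polarization high; 0% = DMSO wells and 100% = 60 µM reference IDE inhibitor Ii1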
# Mot1-301 SUMO: inhibitors of SUMOylation pathway: yeast Mot1-301 growth rescue. growth rescue, % at 18.8 µM. AID 2716. S. cerevisiae Mot1-301 growth rescue, ATP luminescence, 38.5C; percent above DMSO median, 100 means doubled. 320,000 tested, 1% active;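 active = every valid replicate shows activation above 250% relative to neutral control wells; inactive = the rest, any valid replicate at or below 250%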;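 note: OY570 slx delta 5 strain wells were the positive control but not used for scaling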
# IDE cell activ: IDE (human) activation, cell-based. P14735. HEK cells, FAbeta-B cleavage, fluorescence polarization; 0% vehicle, 100% cell-free pure enzyme wells. activation, % at 5.96 µM. 340,000 tested, 0.073% active;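 active = activation above the mean of all tested compounds plus 3 SD, set per screening campaign, cut at about 17% in these data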
# HDAC3 inhib: blocks human histone deacetylase 3. recombinant HDAC3, fluorogenic peptide/trypsin coupled, fluorescence. 320,000 tested, 0.15% active. inhibition, % at 8.3 µM. O15379; in the data active = inhibition above about 26%, passing the limit was not always enough
# LANA-H2B inh: blocks KSHV LANA binding to histone H2A/H2B | cell-free LANA-H2A/H2B peptide, fluorescence polarization | inhibition, % (no concentration beside the values) | Q9QR71 | 320,000 tested, 0.6% active; in the data active = inhibition mostly above about 10%, no sharp cut-off; inactive = mostly below about 6.7%
# IDE cell inh cf: cellular human IDE inhibition, confirmation; 1,200 tested, 51% active; shares compounds with IDE inh; HEK cells, FAbetaB cleavage, fluorescence polarization; inhibition, % at 5.59 µM;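 active = mean inhibition across triplicate wells above the cutoff set by the earlier primary insulin-degrading enzyme screen, cut at about 16% in these data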;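 note: 0% = DMSO wells and 100% = 60 µM reference IDE inhibitor Ii1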
# HEK293 tox: kills HEK cells in IDE inhibitor counter-screen | shares compounds with IDE inh | HEK293 cytotoxicity, ATP luminescence | inhibition, % at 5.59 µM | 1,200 tested, 28% active | AID 449730; in the data active = inhibition above about 22%;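 note: 0% = vehicle wells and 100% = reference cytotoxic drug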
# * marks the source's active call; other numbers are inactive results; · = no result shown. This is a sample that favours compounds with a hit; in the whole collection about 2.1% have one here.
SMILES,IDE inh,Mot1-301 SUMO,IDE cell activ,HDAC3 inhib,LANA-H2B inh,IDE cell inh cf,HEK293 tox
CN1CCc2c(sc3c2c(=O)n(-c2cccc(Cl)c2)c2nncn32)C1,8,-2,2,-3,1,·,·
COc1ccc(C(=O)N/C=C/n2cnc3cc(C(F)(F)F)ccc32)cc1,-2,258,-7,-4,8,·,·
N[C@@H](Cc1ccccc1)C(=O)N1CCC(C(=O)NCC(=O)NCC(=O)O)CC1,2,-24,8,-4,0,·,·
CCN(CC(=O)Nc1ccc(NC(C)=O)cc1)C(=O)c1ccc2c(c1)OCCO2,-6,43,0,-1,4,·,·
CCC(C)c1ccc(-c2cc(C(=O)OCC(=O)Nc3cc(C)on3)c3ccccc3n2)cc1 (stereo not given),-3,-13,5,1,1,·,·
CCN(CC(=O)NCc1cccs1)C(=O)COc1cccc(C(F)(F)F)c1,-3,0,7,0,-1,·,·
Cc1ccc(C(=O)C(OC(=O)CNC(=O)c2ccc(Cl)cc2)c2ccccc2)cc1 (stereo not given),17*,50,3,0,3,1,10
Cn1c(CN2CCOCC2)nnc1SCC(=O)NCCc1ccccc1,21*,31,-21,0,2,12,6
CN(C)c1ccc(/C=C/C(=O)c2cccc(Br)c2)cc1,107*,248,-172,-3,-24,110*,26*
O=C(CSc1nnc(-c2ccc(Br)cc2)o1)Nc1cccc(C(=O)O)c1,3,-22,1,-3,-4,·,·
O=C(NC[C@@H]1CCCO1)c1cccc2c1C(=O)c1ccc(N3CCOCC3)cc1S2(=O)=O,3,-10,3,2,-1,·,·
COC(=O)c1ccc(/C=C(\C#N)c2nc3ccccc3s2)cc1,32*,-2,6,2,5,-2,12
O=C(CN1CCN(c2ccc(O)cc2)CC1)Nc1ccc(S(=O)(=O)N2CCCC2)cc1,4,-7,4,0,2,·,·
O=C(Oc1ccc(-c2cnc3ccccc3n2)cc1)c1ccco1,-4,-36,1,-3,3,·,·
N#C/C(=C/c1ccc(-c2ccc(S(N)(=O)=O)cc2)o1)c1nc2ccccc2s1,40*,11,-48,-7,-2,78*,24*
Cc1[nH]n(-c2ccccc2)c(=S)c1C=Nc1ccc([N+](=O)[O-])cc1,20*,-4,-33,10,-6,3,18
Cc1ccc(-c2c(C(=O)N/N=C/c3cccc(Cl)c3)nnn2-c2nonc2N)cc1,53*,19,-42,2,6,45*,10
Cc1cc(/C=C2\SC(=S)NC2=O)cc(C)c1O,16*,-1,-8,0,-6,31*,11
CC(=O)N1CC[n+]2c(-c3ccc(Cl)cc3)csc21,22*,-24,-14,13,0,2,14
CCOC(=O)c1oc2c(c1C)/C(=N/O)CCC2,2,-14,1,3,0,·,·
COc1ccc(C2c3ccc4ccccc4c3Oc3ncn(CCCN(C)C)c(=N)c32)cc1 (stereo not given),4,2,1,18,1,·,·
Cc1cccc(NC(=O)c2cccc(NC3=NC4CS(=O)(=O)CC4S3)c2)c1 (stereo not given),3,-8,1,5,0,·,·
CC(=Nc1cccc(O)c1)c1sc2ccccc2c1O,27*,8,-20,15,2,65*,10
Cn1c(SCC(=O)c2ccc3c(c2)Cc2ccccc2-3)nnc1-c1ccccc1,28*,9,-44,1,-2,14,12
CSC1=NSC2=NC(=O)/C(=C/c3coc4ccccc4c3=O)C(=N)N12,72*,20,-68,-1,0,45*,6
